In PubChem BioAssay (EPA / NIEHS) one finds outcome and AC50 data, which are given here for 6 molecules.

Several values for one entry are separate records, joined by “and”; a condition that tells them apart may be missing. Equal entries are not always repeated. Inconclusive results are not listed. More than one record can exist for a structure, and the calls need not agree. Activity calls are given as the source filed them. Rule for the calls, unless noted: active = hit-call score of the fitted dose curve at least 0.9, where 1 is the maximum; inactive = score below 0.9.

Read-out in experiment [1]: Interleukin-8 (IL8), CXCL8 (gene 3576)
Nature of the experiment: BSK_3C_IL8: BioMAP Diversity Plus: 3C Assay for Interleukin-8 (IL8) Biomarker Activity (AID 2283020). Particulars: primary human endothelial cells (HUVEC); actives raise or lower the signal. The procedure, abridged:
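HUVEC, 3C stimulation; 24 h compound exposure; IL-8 read by ELISA; gain or loss of signal fitted relative to DMSO control.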

Read-out in experiment [2]: Monokine induced gamma interferon (MIG), CXCL9 (gene 4283)
Description: BSK_3C_MIG: BioMAP Diversity Plus: 3C Assay for Monokine induced gamma interferon (MIG) Biomarker Activity (AID 2283021). To be noted: primary human endothelial cells (HUVEC); actives raise or lower the signal. The procedure, abridged: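 HUVEC, 3C system; 24 h chemical exposure; MIG by ELISA; bidirectional fit vs DMSO baseline.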

Experiment [3] addresses human Vitamin D Receptor (VDR), VDR (gene 7421) (UniProt P11473). Nature of the experiment: ATG_VDR_TRANS: Attagene TRANS-FACTORIAL HepG2 Assay for human Vitamin D Receptor (VDR) (AID 2283022; active = hit-call score of the fitted dose curve at least 0.9, where 1 is the maximum). An outline of the steps:
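Transactivation by an exogenous VDR-Gal4 chimera in transiently transfected HepG2 cells was measured as reporter transcript level 24 hours after chemical treatment. RT-PCR products were analysed by capillary electrophoresis and fitted in the positive direction relative to DMSO.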

A short description of experiment [4]: BSK_3C_SRB: Viability Assessment in the BioMAP Diversity Plus: 3C Assay (AID 2283023).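 Note: fitted both ways against DMSO so a hit may be signal rise or drop.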 To be noted: primary human endothelial cells (HUVEC). An outline of the steps:
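Cytotoxicity readout in parallel HUVEC 3C cultures: after 24 h compound exposure, cells fixed with 10% TCA, stained with 0.1% SRB and read at 560 nm. Gain or loss relative to DMSO fitted.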

Read-out in experiment [5]: Matrix Metallopeptidase 1 (MMP1), MMP1 (gene 4312)
Description: BSK_BE3C_MMP1: BioMAP Diversity Plus: BE3C Assay for Matrix Metallopeptidase 1 (MMP1) Biomarker Activity (AID 2283024). To be noted: primary human bronchial epithelial cells; actives raise or lower the signal. The procedure, abridged:
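ELISA read-out of MMP1 in human lung bronchial epithelial primary cultures, 24 h post-dose; bidirectional curve fit vs DMSO baseline, gain or loss of signal scored.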

Read-out in experiment [6]: Pselectin, SELP (gene 6403)
Description: BSK_4H_Pselectin: BioMAP Diversity Plus: 4H Assay for Pselectin Biomarker Activity (AID 2283026). Particulars: primary human endothelial cells (HUVEC); actives raise or lower the signal. The procedure, abridged:
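HUVEC, 24 h chemical exposure; P-selectin read by ELISA. Bidirectional curve fit vs DMSO baseline; gain or loss of signal scored.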

Experiment [7] can be described thus: BSK_4H_SRB: Viability Assessment in the BioMAP Diversity Plus: 4H Assay (AID 2283027).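 For AC50: curves fitted both ways versus DMSO so AC50 may be loss or gain.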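 Note: cells exposed to compound for 24 h before staining.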 Particulars: primary human endothelial cells (HUVEC). An outline of the steps: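 Cytotoxicity readout: sulforhodamine B (0.1%) staining of total protein after 10% TCA fixation, measured at 560 nm in human umbilical vein endothelium at 24 h. DMSO set the baseline; fitting was bidirectional.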

Experiment [8] can be described thus: BSK_BE3C_SRB: Viability Assessment in the BioMAP Diversity Plus: BE3C Assay (AID 2283028).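 For AC50: fitted both ways so AC50 may mark signal gain or loss versus DMSO.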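 Note: measured 24 h after chemical dosing.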 To be noted: primary human bronchial epithelial cells. The procedure, abridged: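 Cytotoxicity read-out: SRB (0.1%) staining of TCA-fixed (10%) human lung bronchial epithelial cells, absorbance 560 nm, 24 h post-dosing. Curves fitted both directions relative to DMSO.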

Read-out in experiment [9]: Thrombomodulin, THBD (gene 7056)
Nature of the experiment: BSK_3C_Thrombomodulin: BioMAP Diversity Plus: 3C Assay for Thrombomodulin Biomarker Activity (AID 2283029). Particulars: primary human endothelial cells (HUVEC); actives raise or lower the signal. An outline of the steps: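 HUVEC, 3C conditions; compound 24 h; thrombomodulin by ELISA; bidirectional curve fit vs DMSO baseline; parallel SRB total-protein staining for cytotoxicity.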

Read-out in experiment [10]: Urokinase-type plasminogen activator receptor (uPAR), PLAUR (gene 5329)
Nature of the experiment: BSK_4H_uPAR: BioMAP Diversity Plus: 4H Assay for Urokinase-type plasminogen activator receptor (uPAR) Biomarker Activity (AID 2283030). To be noted: primary human endothelial cells (HUVEC); actives raise or lower the signal. An outline of the steps:
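uPAR level read by ELISA on HUVEC cultures (BioMAP 4H) 24 h post-dosing, analyzed for gain or loss relative to DMSO. Parallel SRB staining assessed overt cytotoxicity.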

Read-out in experiment [11]: Vascular endothelial growth factor receptor 2 (Homo sapiens) (UniProt P35968)
Description: BSK_4H_VEGFRII: BioMAP Diversity Plus: 4H Assay for Vascular endothelial growth factor receptor 2 (VEGFR2) Biomarker Activity (AID 2283031). Particulars: primary human endothelial cells (HUVEC); actives raise or lower the signal. An outline of the steps: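 Measured by ELISA after 24 h of compound treatment: VEGFR2 on primary human umbilical vein endothelial cells, fitted in both directions relative to DMSO. Parallel cultures received SRB staining (560 nm) for overt cytotoxicity.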

Read-out in experiment [12]: Human Leukocyte Antigen - DR isotype (HLADR), HLA-DRA (gene 3122)
Nature of the experiment: BSK_BE3C_HLADR: BioMAP Diversity Plus: BE3C Assay for Human Leukocyte Antigen - DR isotype (HLADR) Biomarker Activity (AID 2283032). To be noted: primary human bronchial epithelial cells; actives raise or lower the signal. An outline of the steps: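 Primary human bronchial epithelial cells (BE3C); 24 h chemical exposure; HLA-DR by ELISA; bidirectional curve fit vs DMSO baseline.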

Read-out in experiment [13]: Vascular cell adhesion molecule 1 (VCAM1), VCAM1 (gene 7412)
Nature of the experiment: BSK_4H_VCAM1: BioMAP Diversity Plus: 4H Assay for Vascular cell adhesion molecule 1 (VCAM1) Biomarker Activity (AID 2283033).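 For outcome: cell-surface VCAM-1 protein measured by ELISA.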 Particulars: primary human endothelial cells (HUVEC); actives raise or lower the signal. An outline of the steps: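 HUVEC, 24 h post-dose; VCAM-1 by ELISA. Bidirectional curve fit vs DMSO baseline. Parallel SRB total-protein stain (0.1% SRB after 10% TCA fixation, 560 nm) for cytotoxicity.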

Read-out in experiment [14]: Interferon-gamma inducible Protein 10 (IP10), CXCL10 (gene 3627)
Nature of the experiment: BSK_BE3C_IP10: BioMAP Diversity Plus: BE3C Assay for Interferon-gamma inducible Protein 10 (IP10) Biomarker Activity (AID 2283034). To be noted: primary human bronchial epithelial cells; actives raise or lower the signal. The procedure, abridged:
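ELISA readout of IP-10 in BE3C system: primary human bronchial epithelial cells, 24 h post-dosing; bidirectional curve fit vs DMSO baseline.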

Read-out in experiment [15]: Monokine induced gamma interferon (MIG), CXCL9 (gene 4283)
Description: BSK_BE3C_MIG: BioMAP Diversity Plus: BE3C Assay for Monokine induced gamma interferon (MIG) Biomarker Activity (AID 2283035).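 For outcome: MIG protein measured by ELISA in BE3C cultures after 24 h of dosing.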 To be noted: primary human bronchial epithelial cells; actives raise or lower the signal. The procedure, abridged: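 hu bronchial epithelial 1° cells, 24 h cpd; MIG by ELISA; bidirectional fit, DMSO = baseline.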

Read-out in experiment [16]: Plasminogen activator inhibitor-1 (PAI1), SERPINE1 (gene 5054)
Nature of the experiment: BSK_BE3C_PAI1: BioMAP Diversity Plus: BE3C Assay for Plasminogen activator inhibitor-1 (PAI1) Biomarker Activity (AID 2283037). Particulars: primary human bronchial epithelial cells; actives raise or lower the signal. The procedure, abridged:
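ELISA read-out of PAI-1 from human bronchial epithelial primary cells, 24 h post-dosing; bidirectional curve fit vs DMSO baseline, gain or loss of signal scored.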

Read-out in experiment [17]: urokinase plasminogen activator (uPA), PLAU (gene 5328)
Nature of the experiment: BSK_BE3C_uPA: BioMAP Diversity Plus: BE3C Assay for urokinase plasminogen activator (uPA) Biomarker Activity (AID 2283038).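 For outcome: uPA protein level quantified by ELISA in cell cultures; uPA read one day after compound addition.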 Particulars: primary human bronchial epithelial cells; actives raise or lower the signal. An outline of the steps: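 ELISA for uPA on human primary bronchial epithelial cultures 24 h post-treatment, gain or loss against DMSO. Parallel SRB staining (0.1% after 10% TCA fixation, 560 nm) assessed overt cytotoxicity.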

Read-out in experiment [18]: Urokinase-type plasminogen activator receptor (uPAR), PLAUR (gene 5329)
Description: BSK_BE3C_uPAR: BioMAP Diversity Plus: BE3C Assay for Urokinase-type plasminogen activator receptor (uPAR) Biomarker Activity (AID 2283039).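 For outcome: uPAR protein level measured by ELISA on the cells; cells exposed to compound for one day before measurement.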 To be noted: primary human bronchial epithelial cells; actives raise or lower the signal. The procedure, abridged: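 ELISA readout of uPAR on human lung primary bronchial epithelial cells, 24 h post-dosing. Bidirectional curve fit relative to DMSO vehicle baseline; gain or loss of signal both scored.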

Experiment [19] can be described thus: BSK_3C_Vis: BioMAP Diversity Plus: 3C Assay for Morphology Visualization (AID 2283025).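 For AC50: light microscopy image of cell morphology used as background control.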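 Note: fitted both ways so gain or loss versus DMSO counts.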 Particulars: primary human endothelial cells (HUVEC). The procedure, abridged:
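HUVEC, 3C system; light microscopy of morphology at 24 h post-dose. Bidirectional fit vs DMSO baseline. Secondary readout, background-control function.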

Read-out in experiment [20]: Transforming growth factor beta 1 (TGFb1), TGFB1 (gene 7040)
Description: BSK_BE3C_TGFb1: BioMAP Diversity Plus: BE3C Assay for Transforming growth factor beta 1 (TGFb1) Biomarker Activity (AID 2283036;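 for outcome: TGF-b1 protein level measured by ELISA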). Particulars: primary human bronchial epithelial cells; actives raise or lower the signal. An outline of the steps:
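Read-out: ELISA for TGF-b1 in primary human bronchial epithelial cultures, 24 h post-dose. Bidirectional curve fitting vs DMSO control; gain or loss of signal both scored.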

human Vitamin D Receptor (VDR), VDR (gene 7421), sequence (P11473 whole entry, looked up, the tested form may be a part): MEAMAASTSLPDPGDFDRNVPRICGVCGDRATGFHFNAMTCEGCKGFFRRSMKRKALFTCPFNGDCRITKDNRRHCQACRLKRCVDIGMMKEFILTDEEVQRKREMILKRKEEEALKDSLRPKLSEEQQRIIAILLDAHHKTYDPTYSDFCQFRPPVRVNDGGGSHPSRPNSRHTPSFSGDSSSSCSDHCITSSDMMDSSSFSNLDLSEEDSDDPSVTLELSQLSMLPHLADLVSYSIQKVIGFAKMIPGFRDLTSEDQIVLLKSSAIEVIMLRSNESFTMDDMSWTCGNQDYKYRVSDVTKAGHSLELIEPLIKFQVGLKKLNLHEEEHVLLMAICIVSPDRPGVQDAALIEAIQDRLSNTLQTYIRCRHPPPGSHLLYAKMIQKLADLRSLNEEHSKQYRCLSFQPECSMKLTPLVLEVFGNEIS

In the case of `C=CC(=O)OCCC(F)(F)C(F)(F)C(F)(F)C(F)(F)F`, the result in experiment [1], in experiment [2], in experiment [3], in experiment [4], in experiment [5] and in experiment [6] was inactive. For the same molecule, the result in experiment [7], in experiment [8], in [10], in [11], in experiment [12] and in [13] was inactive. Also, the outcome in experiment [14], in [15], in experiment [16], in [17] and in experiment [18] was inactive. The AC50 is 6.34 µM (active) and 21.1 µM (active) in experiment [9]; 21.1 µM (active) in [13].
`CC1=CC2C3C=CC(C3)C2C1C` (stereo not given): the outcome in experiment [1], in experiment [2], in [3], in [4], in experiment [5] and in experiment [19] was inactive. Moreover, the outcome in experiment [6], in experiment [7], in experiment [8], in experiment [9], in [10] and in experiment [11] was inactive. Also, the outcome in experiment [12], in experiment [13], in experiment [14], in experiment [15], in [20] and in [16] was inactive. Also, the outcome in experiment [17] and in experiment [18] was inactive.
As to `OCC(F)(F)C(F)(F)C(F)(F)C(F)(F)C(F)(F)C(F)(F)C(F)(F)C(F)(F)CO`, the outcome in experiment [1], in [2], in experiment [3], in [4], in [5] and in experiment [6] was inactive. In addition, the outcome in experiment [7], in experiment [8], in experiment [9], in experiment [10], in experiment [11] and in [17] was inactive. The AC50 in [4] is 24.6 µM (active); in experiment [5], 8.5 µM (active); in experiment [6], 9.58 µM (active); in experiment [7], 36.5 µM (active); in experiment [12] it was 30 µM (active) and 31.7 µM (active); in experiment [13] it was 30 µM (active) and 24.8 µM (active). Also, the AC50 was 38 µM (active) and 30.8 µM (active) in experiment [14]; 43 µM (active) and 46.6 µM (active) in experiment [15]; 37.4 µM (active) and 30 µM (active) in experiment [16]; 43.7 µM (active) and 40.9 µM (active) in experiment [18].
In the case of `Brc1nc2ccccc2s1`, the outcome in experiment [1], in [2], in experiment [3], in [4], in experiment [5] and in experiment [19] was inactive. In addition, the outcome in [6], in [7], in experiment [8], in experiment [9], in experiment [10] and in experiment [11] was inactive. Also, the result in experiment [12], in experiment [13], in experiment [14], in experiment [15], in [20] and in experiment [16] was inactive. Besides, the outcome in experiment [17] and in experiment [18] was inactive.
Regarding `CC(C)CCCC(C)CCO` (stereo not given), the outcome in experiment [1], in experiment [2], in experiment [3], in [5], in experiment [9] and in experiment [10] was inactive. Moreover, the outcome in experiment [11], in [13], in [15] and in experiment [16] was inactive. Besides, the concentration at half-maximal activity (AC50) in [4] was 33.8 µM (active); in experiment [19] it was 39.6 µM (active); in experiment [6], 31.2 µM (active); in experiment [7] it was 28.8 µM (active); in experiment [8], 7.28 µM (active); in [12] it was 29.1 µM (active). The AC50 in experiment [14] is 14.4 µM (active); in [20] it was 20 µM (active); in [17], 28.6 µM (active); in experiment [18], 24.9 µM (active).
For `O=C(O)CCC(F)(F)C(F)(F)C(F)(F)C(F)(F)C(F)(F)C(F)(F)C(F)(F)F`, the result in experiment [1], in experiment [2], in experiment [3], in [4], in [6] and in experiment [7] was inactive. Also, the outcome in experiment [8], in experiment [9], in experiment [10], in experiment [11], in experiment [13] and in [14] was inactive. Further, the outcome in experiment [15], in experiment [16], in [17] and in experiment [18] was inactive. The concentration at half-maximal activity (AC50) in experiment [5] was 3.33 µM (active) and 3.8 µM (active); in experiment [12], 2.48 µM (active) and 3.33 µM (active); in experiment [14] it was 2.32 µM (active).
